High-throughput results (PubChem BioAssay)
GPR151 ag – activators of human GPR151, primary screen, cell-based, PathHunter beta-arrestin, luminescence. G-protein coupled receptor 151 (Homo sapiens), Q8TDV0. PathHunter beta-arrestin GPR151 cells. activation, % at 11.2 µM. actives 1% (n = 650,000). AID 1508602, 2020; in the data active means activation above about 4.9%
Target sequence (Q8TDV0 whole entry, looked up): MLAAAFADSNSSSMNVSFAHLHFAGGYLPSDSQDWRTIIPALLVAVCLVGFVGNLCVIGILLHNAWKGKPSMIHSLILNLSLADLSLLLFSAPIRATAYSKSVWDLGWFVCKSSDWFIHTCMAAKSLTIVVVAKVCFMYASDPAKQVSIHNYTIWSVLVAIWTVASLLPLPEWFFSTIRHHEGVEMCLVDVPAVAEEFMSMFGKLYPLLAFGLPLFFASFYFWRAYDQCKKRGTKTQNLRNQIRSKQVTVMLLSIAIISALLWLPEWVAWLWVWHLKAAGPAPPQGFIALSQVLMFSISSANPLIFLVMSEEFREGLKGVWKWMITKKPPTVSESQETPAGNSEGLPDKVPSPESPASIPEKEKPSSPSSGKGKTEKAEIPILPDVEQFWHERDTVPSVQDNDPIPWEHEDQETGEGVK
TEAD-YAP inh – TEAD-YAP interaction inhibition, primary screen, TEAD-YAP interaction inhibitor project, luminescence, HEK-TIYL cells | TEAD-Gal4/YAP UAS-luciferase luminescence | inhibition, % at 9.12 µM | actives 1.4% (n = 640,000); in the data active means inhibition above about 32%
FBW7 act – FBW7 E3 ligase activators, primary screen, biochemical, AlphaScreen, human. F-box/WD repeat-containing protein 7 (Homo sapiens), Q969H0. AlphaScreen FBW7–phospho-cyclin E peptide binding, activator screen. actives 0.13% (n = 650,000). normalized activity (activation), % at 26.1 µM. AID 1259310, 2017; in the data active means normalized activity above about 1.9%;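 further: purified mutant Fbw7 with reduced substrate affinity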
MITF inh – MITF inhibitors, primary screen, biochemical, AlphaScreen, human; Microphthalmia-associated transcription factor (Homo sapiens), O75030; AlphaScreen MITF homodimerization, bead proximity signal; inhibition, % at 2.6 µM; actives 0.91% (n = 650,000); AID 1259374, 2018; in the data active means inhibition above about 50%
Numbers stand for hits; – = inactive; ! = not active in a repeat. This is a sample that favours compounds with a hit; in the whole collection about 3.5% have one here.

SMILES	GPR151 ag	TEAD-YAP inh	FBW7 act	MITF inh
Cc1ccc(NC(=O)Cn2ncc3c2-c2cc(C)ccc2OC3)nc1	–	34.7	–	–
CCN(CC)c1ccc(C(=O)Nc2sc3c(c2C#N)CCCC3)cc1	–	–	–	–
O=C(NCCn1cc(SCC(=O)N2CCOCC2)c2ccccc21)c1ccc(F)cc1	–	32	–	–
O=c1c(Oc2ccc(F)cc2)coc2c(O)c(O)ccc12	–	–	–	83
Cc1ncc2c(c1CNS(=O)(=O)N(C)C)CCN(C(=O)C1=CCCC1)C2	–	–	–	–
CCOC(=O)c1sc(NC(=O)c2ccco2)c(SC#N)c1C	–	34	–	–
CCc1ccc(C2=CC(c3ccc(OC)c(OC)c3OC)n3ncnc3N2)cc1 (stereo not given)	–	47	–	–
CN(C)c1ccc2c(c1)OC(N)=C(C#N)C2c1ccc(F)cc1 (stereo not given)	–	–	–	–
c1ccc(-n2cnc3c(NCc4nc5ccccc5[nH]4)nc(N4CCN(c5ccccn5)CC4)nc32)cc1	–	48	–	–
Cc1nc2ccc(C(=O)N3CCOc4ccc(CN5CCOCC5)cc4C3)cc2[nH]1	–	–	–	–
NC1=NC(=O)/C(=C/c2cc(O)ccc2Cl)S1	–	38.6	–	–
COc1ccc(C(=O)COC(=O)c2ccccc2NC(=O)c2ccccc2)cc1	–	–	–	–
FC(F)(F)Oc1cccc(-c2nccc(NCc3cccc(C(F)(F)F)c3)n2)c1	–	50	–	–
Cc1cc(/C=N\Nc2ccc([N+](=O)[O-])cn2)c(C)n1-c1ccccc1F	–	–	–	–
O=C(O)COc1cccc(/C=C2\SC(=S)N(Cc3ccco3)C2=O)c1	–	–	–	–
COc1cc(CN2CCN(CC3CCCCC3)C(CCO)C2)cc2c1OCO2 (stereo not given)	–	–	–	–
O=C(NCc1ccc(F)cc1)c1cc(S(=O)(=O)N2CCCC2)c[nH]1	–	–	–	–
Fc1cc(-c2nc(Nc3cccc(Cn4ccnc4)c3)ncc2F)cc(N2CCOCC2)c1	–	94	–	–
COc1ccccc1-c1c(C(F)(F)F)oc2cc(OC(C)C(=O)OCc3ccccc3)ccc2c1=O (stereo not given)	–	–	–	–
Cc1ccc2nc(-c3ccccc3)cn2c1	–	98	–	–
Cc1cc(C(=O)COC(=O)C2=COCCO2)c(C)n1Cc1cccs1	–	61.6	–	–
Cc1ccc(NC(=O)N2CCCC2C(=O)Nc2ccccc2C)cc1 (stereo not given)	–	–	6.3	–
N#Cc1ccccc1NC(=O)Cn1ncc(Cl)c(Cl)c1=O	–	55.0	–	–
O=C1CCc2cc(S(=O)(=O)NCCC(=O)N3CCN(c4ccccn4)CC3)ccc2N1	–	–	–	–
COc1ccc(C(=O)c2ccc(N(C)C)cc2)c(OC)c1	–	55	–	–
SMILES	GPR151 ag	TEAD-YAP inh	FBW7 act	MITF inh
Cc1cc(C)c2c(c1)-c1c(ssc1=S)C(C)(C)N2C(=O)C(C)C	–	–	–	52
CC(=O)Nc1ccc(NC(=O)CCn2c(=S)oc3ccccc32)cc1	–	–	–	–
Cc1ccc(C(C)C)c(OCCOCCN2CCNCC2)c1	–	–	–	–
CC1(C(=O)NCC2Cc3cccc(-c4ncccn4)c3O2)CC1 (stereo not given)	–	–	–	–
CCCNc1nc(NCCCN2CCCC2=O)nc2c1ncn2-c1ccccc1	–	42	–	–
CCOC(=O)C1=C(C)N=c2s/c(=C\c3cc(Br)c(OC)c(OC)c3)c(=O)n2C1c1ccc(Cl)cc1 (stereo not given)	–	–	–	–
COc1ccc([N+](=O)[O-])cc1/C=N/NC(=O)COc1ccc(Br)cc1OC	–	–	–	–
Nc1ncnc(N/N=C/c2ccccc2OC(F)F)c1[N+](=O)[O-]	–	48	–	–
C=CCn1c(=O)/c(=C\C=C2\C=CN(CC)c3ccccc32)s/c1=C\c1sc(-c2ccccc2)c(-c2ccccc2)[n+]1CC	–	–	–	–
NCCC(=O)NC(c1ccc(Cl)cc1)c1nc2ccc(-c3cn[nH]c3)cc2c(=O)[nH]1 (stereo not given)	–	–	–	–
Cc1cc(Br)c(S(=O)(=O)N2CCCCC2)cc1C	–	–	–	–
CCC(C)NC(=O)Cn1nc(-c2ccc(Cl)cc2)ccc1=O (stereo not given)	–	–	–	–
Cc1ccc(C(C)C)c(OCC(N)=O)c1	–	–	–	–
Cc1nc2ccccn2c1C(=O)N/N=C/c1ccc(O)c(O)c1O	–	–	–	75.9
COc1cccc(C(=O)Nc2nnc(CCS(=O)(=O)c3ccc(C)c(C)c3)s2)c1	–	–	–	–
c1cc(-n2cnc3c(NCCN4CCOCC4)nc(N4CCC(N5CCOCC5)CC4)nc32)cs1	–	43	–	–
O=C(CSc1ccccc1)Nc1ccccc1I	–	–	–	–
O=C(NCc1ccc(C(=O)NCCc2ccccn2)cc1)Nc1ccc(-c2cn[nH]c2)cc1	–	–	1.9	–
Cc1ccc(/C=C2\Cc3ccccc3C2=O)s1	–	–	–	–
COc1ccc(/C=N/NC(=O)c2cc(O)c(O)c(O)c2)cc1Cn1cnc([N+](=O)[O-])n1	–	–	–	97
COc1ccc(Cl)cc1C(=O)N1CCN(c2ccccc2)CC1	–	50	–	–
Cc1ccc(CNS(=O)(=O)c2ccc(F)c(C(=O)O)c2)cc1	–	–	–	–
COc1cc(/C=C2/C(=O)ON=C2c2ccc(Cl)cc2)ccc1O	–	–	–	60.8
COCCNC(=O)/C(C#N)=C/c1c(Oc2cc(C)cc(C)c2)nc2c(C)cccn2c1=O	–	–	–	–
O=C(CN1CCCc2ccccc21)N/N=C/c1ccc(Cl)cc1	–	36.0	–	–
SMILES	GPR151 ag	TEAD-YAP inh	FBW7 act	MITF inh
COc1cccc(N=C/C(C(=O)C(F)(F)F)=C(\O)c2cccs2)c1	–	81.6	–	–
CC1(C)CC(=O)C=C(NNC(=O)COc2ccccc2)C1	–	–	1.9!	–
Cc1ccccc1C(=O)N(CC(=O)Nc1sc(C)c(C)c1C(N)=O)C1CCCCC1	–	–	–	–
COc1cccc(/C=N/NC(=O)c2ccc(O)cc2O)c1O	–	42	–	–
CN1CCN(C(=O)c2ccc(-c3ccsc3)nc2N2CCOCC2)CC1	–	–	–	–
C=CCNC(=S)Nn1c(=S)[nH]c2ccccc2c1=O	–	–	–	–
CCc1ccc(-c2cc(C(=O)N3CCCCC3)c3ccccc3n2)cc1	–	–	–	–
C[C@@H]1CN(C(=O)Nc2cccc(Nc3nccc(-c4ccc(N5CCC(O)CC5)c(C#N)c4)n3)c2)C[C@H](C)O1	–	40	–	–
